From PubChem BioAssay
VLA-4 inh – inhibition in a human VLA-4 binding assay; P13612; VLA-4 expressing cells, ligand binding flow cytometry; inhibition, % (about 7 µM as worked out from the volumes in the protocol); 330,000 tested, 0.2% active; AID 2557; in the data active = inhibition above about 50%
JMJD2C inh – inhibitors of human GASC-1 (JMJD2C) demethylase. Q9H3R0. GST-JMJD2C(1-420) H3K9me3 demethylation, DELFIA europium. inhibition, % at 2.35 µM. 330,000 tested, 0.069% active;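 active = more than half of a compound's replicate wells show inhibition beyond 50%, single wells judged on their own value; inconclusive = some, but no more than half, of replicates pass 50% inhibition; inactive = no replicate passes 50% inhibition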;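 also: signal counts dimethyl H3K9 product captured on neutravidin plate; 0% = median of DMSO wells and 100% = 0.3 times that DMSO median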
HTR2A ag – agonists of mouse serotonin 5-HT2A receptor (HTR2A) | P35363 | CHO-K1 mHTR2A beta-arrestin complementation, luminescence; percent of 30 µM serotonin response | activation, % at 7.6 µM | 360,000 tested, 0.66% active;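 active = activation above a run cutoff, the mean activation of all tested compounds plus 3 SD, cut at about 14% in these data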;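 also: 0% = plate median of compound wells and 100% = 30 µM serotonin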
Target sequence (P35363 whole entry, looked up): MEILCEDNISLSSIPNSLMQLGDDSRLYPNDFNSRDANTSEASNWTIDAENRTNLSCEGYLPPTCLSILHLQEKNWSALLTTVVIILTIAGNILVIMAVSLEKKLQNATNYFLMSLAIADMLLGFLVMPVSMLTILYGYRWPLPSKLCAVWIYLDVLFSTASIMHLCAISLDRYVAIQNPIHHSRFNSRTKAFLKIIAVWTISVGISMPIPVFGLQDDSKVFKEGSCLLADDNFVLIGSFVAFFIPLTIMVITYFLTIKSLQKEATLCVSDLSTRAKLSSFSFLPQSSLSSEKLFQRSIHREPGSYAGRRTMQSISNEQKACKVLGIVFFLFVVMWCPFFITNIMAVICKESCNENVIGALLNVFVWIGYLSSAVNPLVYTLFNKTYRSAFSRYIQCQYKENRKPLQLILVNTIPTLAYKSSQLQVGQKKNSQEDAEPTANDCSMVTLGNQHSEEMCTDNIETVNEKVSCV
Granule exo inh – blocks lytic granule exocytosis; inhibition, % at 10 µM; TALL-104 LAMP-1 surface exposure, flow cytometry; cells stimulated with thapsigargin and PMA; 360,000 tested, 0.66% active;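 active = inhibition above about 55%, limit read from the data; inconclusive = no clear call, values can overlap the other calls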
MEX-5 binding – C. elegans MEX-5 TCR-2 RNA binding activity. 300,000 tested, 0.38% active. activity score (negative = inhibition of binding), % at 10 µM. MEX-5/FITC-TCR2 RNA binding, fluorescence polarization; active compounds read low. Q9XUB2;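 active = inhibition past about -25% in most replicates, and total fluorescence under double the plate's negative control median, limit read from the data; inconclusive = replicates evenly split on the limit, or fluorescence at least double controls; inactive = too little inhibition in most replicates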;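 also: 0% = DMSO and -100% = 5 µM competing unlabeled TCR2 RNA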
V-ATPase pHluor – yeast V-ATPase proton transport regulation by pHLuorin | S. cerevisiae, pHLuorin cytosolic pH fluorescence | response, % at 10 µM | 350,000 tested, 0.37% active; in the data active = response mostly above about 7.3%, no sharp cut-off; inactive = mostly below about 5.4%; also: actives read high
Active calls of the source: *. Rows were chosen to be rich in hits. Some 2.2% of all compounds tested hit in one or more screens of this group.

`O=C(C[C@H]1C[C@H](C(=O)N2CCOCC2)[C@@]2(CCC3CCCC3)c3[nH]c4cc(-c5ccco5)ccc4c3CCN2C1=O)NCCN1CCOCC1` gave HTR2A ag 0.7, Granule exo inh 29.3 and V-ATPase pHluor -2.6.
Screening O=C1/C(=C\c2ccc(Cl)c(Cl)c2)CN(C(=O)CCN2CCOCC2)C/C1=C/c1ccc(Cl)c(Cl)c1 returned HTR2A ag -7.4, Granule exo inh 65.3* and V-ATPase pHluor -1.6.
For O=C(CSc1ccccc1F)NCC(c1cccs1)N1CCOCC1 (centres undefined) the results were VLA-4 inh 7.2, JMJD2C inh -1.5, HTR2A ag 5.5, Granule exo inh 9.1 and V-ATPase pHluor -6.5.
CC(=O)CCc1oc2ccccc2c1-c1ccccc1 was read as VLA-4 inh 1.0, JMJD2C inh 1.2, HTR2A ag -6.2, Granule exo inh -27.7, MEX-5 binding 3.9 and V-ATPase pHluor -0.6.
Screening CCOC(=O)c1ccccc1NC(=O)COC(=O)C1CCN(S(=O)(=O)c2ccccc2C(=O)OC)CC1 returned VLA-4 inh 9.0, JMJD2C inh 1.6, HTR2A ag 2.5, Granule exo inh 10.8, MEX-5 binding 2.1 and V-ATPase pHluor -1.1.
`CN(C)c1ccc(/C=N/N(CCC(=O)NC(C)(C)C)C2=NS(=O)(=O)c3ccccc32)cc1` gave VLA-4 inh 2.2, JMJD2C inh 2.1, HTR2A ag 4.9, Granule exo inh 0.8, MEX-5 binding -53.0* and V-ATPase pHluor 2.8.
For CCOC(=O)c1c(C)c(C(=O)Nc2ccccc2)c(C)n1CC the results were VLA-4 inh -0.8, JMJD2C inh 0.9, HTR2A ag 1.6, Granule exo inh 9.9, MEX-5 binding 0.2 and V-ATPase pHluor 20.1*.
`CC(=NC1CCCC1)c1c(C)[nH]n(-c2nc3ccccc3s2)c1=O` gave VLA-4 inh -2.0, JMJD2C inh 30.6, HTR2A ag 1.4, Granule exo inh -2.3, MEX-5 binding -43.1* and V-ATPase pHluor -1.1.
Screening CC(=O)N(C)c1ccc(N=NC2C(=O)N(C(N)=S)N=C2C)cc1 (centres undefined) returned VLA-4 inh 10.6, JMJD2C inh 20.4, HTR2A ag 0.1, Granule exo inh -1.0, MEX-5 binding -25.6* and V-ATPase pHluor 0.6.
CC(C)C(C(=O)O)N1C(=O)/C(=C/C=C/c2ccco2)SC1=S (centres undefined) was read as VLA-4 inh -3.4, JMJD2C inh 3.8, HTR2A ag -3.2, Granule exo inh 1.7, MEX-5 binding -35.1* and V-ATPase pHluor 6.0.
CC1CCCCC12NC(=O)N(CC(=O)N1CCN(S(=O)(=O)c3ccc4c(c3)CCC4)CC1)C2=O (centres undefined) was read as HTR2A ag 4.7, Granule exo inh 1.4 and V-ATPase pHluor 24.6*.
Screening Cc1nc2ccc([N+](=O)[O-])cc2c(=O)n1Cc1ccc(F)cc1 returned VLA-4 inh -0.8, JMJD2C inh -3.3, HTR2A ag 0.1, Granule exo inh 2.6, MEX-5 binding 1.3 and V-ATPase pHluor -1.3.
For COc1ccc(S(=O)(=O)N(CC(=O)N2CCN(C)CC2)c2ccc(C)cc2)cc1Br the results were JMJD2C inh 9.7, HTR2A ag -6.6, Granule exo inh 1.9, MEX-5 binding -1.4 and V-ATPase pHluor 6.3.
Screening CCN(C(=O)Cn1c(=O)oc2ccccc21)c1cccc(C)c1 returned VLA-4 inh 6.6, JMJD2C inh -5.1, HTR2A ag 0.3, Granule exo inh -6.4, MEX-5 binding 1.5 and V-ATPase pHluor 2.7.
For CC(O)(c1ccccc1)C(C(c1ccccc1)N1CCOCC1)N1CCOCC1 (centres undefined) the results were HTR2A ag 10.3, Granule exo inh 0.1 and V-ATPase pHluor -0.9.
`O=C(NCc1cccnc1)/C(=C\c1ccc(-c2cccc(Cl)c2)o1)S(=O)(=O)c1ccccc1` gave VLA-4 inh 32.3, JMJD2C inh 3.8, HTR2A ag -2.4, Granule exo inh 90.5*, MEX-5 binding 3.1 and V-ATPase pHluor -2.9.
CC(C(=O)Nc1ccc(C(=O)O)c(O)c1)N1C(=O)/C(=C\c2ccco2)SC1=S (centres undefined) was read as VLA-4 inh -5.8, JMJD2C inh 19.5, HTR2A ag 10.8, Granule exo inh -1.7, MEX-5 binding -25.7* and V-ATPase pHluor 1.1.
Cc1ccsc1-c1nc(CN2CCN(C)C(=O)[C@@H]2C)c(C)o1 was read as VLA-4 inh 0.0, JMJD2C inh -9.7, HTR2A ag 0.9, Granule exo inh -0.7, MEX-5 binding 0.4 and V-ATPase pHluor 0.1.
`COc1ccc(C)cc1NC(=S)N1CC(C)OC(C)C1` (centres undefined) gave VLA-4 inh 8.3, JMJD2C inh -2.2, HTR2A ag -3.4, Granule exo inh 2.6, MEX-5 binding 1.7 and V-ATPase pHluor 14.8*.
O=C(O)CCCCCN1C(=O)/C(=C\c2ccc(-c3ccc(Cl)cc3)o2)SC1=S was read as VLA-4 inh -57.9, JMJD2C inh 1.0, HTR2A ag 2.7, Granule exo inh 87.3*, MEX-5 binding -3.9 and V-ATPase pHluor -0.7.
CCN(CC)C(=O)CSc1nnc2nnc3cc(Cl)ccc3n12 was read as VLA-4 inh -15.0, JMJD2C inh -7.2, HTR2A ag 2.1, Granule exo inh -4.1, MEX-5 binding -31.7* and V-ATPase pHluor -0.5.
Screening C/C(=C\c1ccccc1)C(=O)Nc1ccc(Cl)cn1 returned VLA-4 inh -1.4, JMJD2C inh -1.1, HTR2A ag -4.4, Granule exo inh 9.3, MEX-5 binding 1.4 and V-ATPase pHluor 1.4.
For Nc1cc(C(=O)O)c(N)c2c1C(=O)c1ccccc1C2=O the results were VLA-4 inh -6.4, JMJD2C inh 5.3, HTR2A ag -9.8, Granule exo inh 4.1, MEX-5 binding -100.9* and V-ATPase pHluor -1.7.
Screening COc1ccc(C2C(C(=O)c3cccs3)=C(O)C(=O)N2c2nncs2)cc1 (centres undefined) returned VLA-4 inh 8.4, JMJD2C inh 4.8, HTR2A ag 3.0, Granule exo inh -2.9, MEX-5 binding -85.1* and V-ATPase pHluor 2.0.
For CCOC(=O)c1c(C)c(C(=O)Nc2cc(OC)ccc2OC)c(C)n1CC the results were VLA-4 inh -2.6, JMJD2C inh 6.3, HTR2A ag 0.5, Granule exo inh 3.0, MEX-5 binding 3.7 and V-ATPase pHluor 14.9*.
For COCCCN1C(=O)C(CC(=O)NCc2cccc3ccccc23)CC(C(=O)N(C(C)C)C(C)C)=C1C (centres undefined) the results were HTR2A ag 3.1 and Granule exo inh -5.9.
Screening O=C(CSC(=S)N1CCCC1)c1cc(Br)cc(Br)c1O returned VLA-4 inh -24.8, JMJD2C inh 57.8* and MEX-5 binding 0.8.
